Data reported in the supplement of paper PMC6522484.
Several values for one entry are separate records, joined by “and”; a condition that tells them apart may be missing. Equal entries are not always repeated. ± gives the standard deviation of the averaged measurements.

Experiments:
DLD1 [1] = assay: cell viability (CellTiter-Glo) relative to plate median (fraction of plate median); higher = more viable cells; conditions: 5 µM; treatment time 24 h; reporter: 7TFP
Method in brief: (§1)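 Colorectal cancer cell lines stably transduced with lentiviral TCF/Wnt firefly luciferase reporters (7TFP or TCF4/Wnt) were seeded in 384-well plates. 24 h later they received library compounds at a final 5 µM for 24 h. Parallel plates were read for firefly luciferase or CellTiterGlo luminescence on a Tecan F500 reader. Each well's signal was normalised to the plate median (webcellHTS2, additive, no log transformation), and the mean of two independent replicates is reported.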

HCT116 = assay: as above; conditions: 5 µM; treatment time 24 h; reporter: TCF4/Wnt
Method in brief: as §1

SW480 [2] = assay: as above; conditions: 5 µM; treatment time 24 h; reporter: 7TFP
Method in brief: as §1

DLD1 [3] = assay: TCF/Wnt firefly luciferase reporter signal relative to plate median (fraction of plate median); higher = higher Wnt reporter signal; conditions: 5 µM; treatment time 24 h; reporter: 7TFP
Method in brief: as §1

SW480 [4] = assay: as above; conditions: 5 µM; treatment time 24 h; reporter: 7TFP
Method in brief: as §1

SMILES: Cc1cc(C)cc(OCC2CNC(=O)O2)c1 (stereo not given)
- cell viability (DLD1 [1]): 0.964 ± 0.013
- cell viability (HCT116): 1.07 ± 0.1
- cell viability (SW480 [2]): 0.975 ± 0.05
- TCF/Wnt firefly luciferase reporter signal (DLD1 [3]): 1.02
- TCF/Wnt firefly luciferase reporter signal (SW480 [4]): 0.957 ± 0.039

SMILES: CC(=O)O[C@]1(C(C)=O)CC[C@H]2[C@@H]3C[C@H](C)C4=CC(=O)CC[C@]4(C)[C@H]3CC[C@@]21C
- cell viability (DLD1 [1]): 1.03 ± 0.014
- cell viability (HCT116): 0.989 ± 0.0099
- cell viability (SW480 [2]): 0.96 ± 0.018
- TCF/Wnt firefly luciferase reporter signal (DLD1 [3]): 0.971 ± 0.18
- TCF/Wnt firefly luciferase reporter signal (SW480 [4]): 1 ± 0.035

SMILES: Cc1cccc2c3c(ccc12)C1=C(C(=O)C3=O)[C@@H](C)CO1
- cell viability (DLD1 [1]): 0.936 ± 0.1
- cell viability (HCT116): 0.825 ± 0.011
- cell viability (SW480 [2]): 1.03 ± 0.014
- TCF/Wnt firefly luciferase reporter signal (DLD1 [3]): 0.955 ± 0.15
- TCF/Wnt firefly luciferase reporter signal (SW480 [4]): 1.08 ± 0.15

SMILES: CN1CCCN=C1/C=C/c1cccs1
- cell viability (DLD1 [1]): 0.984 ± 0.022
- cell viability (HCT116): 0.903 ± 0.093
- cell viability (SW480 [2]): 1.05
- TCF/Wnt firefly luciferase reporter signal (DLD1 [3]): 1.135 ± 0.0071
- TCF/Wnt firefly luciferase reporter signal (SW480 [4]): 0.994 ± 0.037

SMILES: CC(=O)c1ccc2c(c1)N(CCCN(C)C)c1ccccc1S2
- cell viability (DLD1 [1]): 0.976 ± 0.048
- cell viability (HCT116): 0.931 ± 0.037
- cell viability (SW480 [2]): 0.964 ± 0.016
- TCF/Wnt firefly luciferase reporter signal (DLD1 [3]): 1.06 ± 0.2
- TCF/Wnt firefly luciferase reporter signal (SW480 [4]): 0.913 ± 0.12

SMILES: Cc1cc(/C=C/c2ccc3cc(N(C)C)ccc3[n+]2C)c(C)n1-c1ccccc1
- cell viability (DLD1 [1]): 0.899 ± 0.057
- cell viability (HCT116): 0.592 ± 0.17
- cell viability (SW480 [2]): 0.852 ± 0.08
- TCF/Wnt firefly luciferase reporter signal (DLD1 [3]): 0.774 ± 0.1
- TCF/Wnt firefly luciferase reporter signal (SW480 [4]): 0.588 ± 0.085

SMILES: CC(=O)OCC(=O)[C@@]1(O)[C@@H](C)C[C@H]2[C@@H]3CCC4=CC(=O)C=C[C@]4(C)[C@@]3(F)[C@@H](O)C[C@@]21C
- cell viability (DLD1 [1]): 1.04 ± 0.014
- cell viability (HCT116): 1.17 ± 0.11
- cell viability (SW480 [2]): 1 ± 0.026
- TCF/Wnt firefly luciferase reporter signal (DLD1 [3]): 0.989 ± 0.011
- TCF/Wnt firefly luciferase reporter signal (SW480 [4]): 0.876 ± 0.14

SMILES: O=c1[nH]cc(F)c(=O)[nH]1
- cell viability (DLD1 [1]): 1.03 ± 0.083
- cell viability (HCT116): 0.905 ± 0.054
- cell viability (SW480 [2]): 1.11 ± 0.014
- TCF/Wnt firefly luciferase reporter signal (DLD1 [3]): 1.01 ± 0.13
- TCF/Wnt firefly luciferase reporter signal (SW480 [4]): 0.9685 ± 0.0064

SMILES: CC1(C)C=Cc2c(cc3occ(-c4ccc5c(c4)OCO5)c(=O)c3c2O)O1
- cell viability (DLD1 [1]): 0.951 ± 0.083
- cell viability (HCT116): 0.926 ± 0.17
- cell viability (SW480 [2]): 0.952 ± 0.042
- TCF/Wnt firefly luciferase reporter signal (DLD1 [3]): 0.909 ± 0.012
- TCF/Wnt firefly luciferase reporter signal (SW480 [4]): 1 ± 0.042

SMILES: O=C1CCc2cc(OCCCCc3nnnn3C3CCCCC3)ccc2N1
- cell viability (DLD1 [1]): 0.979 ± 0.03
- cell viability (HCT116): 1.09 ± 0.028
- cell viability (SW480 [2]): 1.035 ± 0.0071
- TCF/Wnt firefly luciferase reporter signal (DLD1 [3]): 1.03 ± 0.021
- TCF/Wnt firefly luciferase reporter signal (SW480 [4]): 0.987 ± 0.075

SMILES: CC(=O)Nc1nnc(S(N)(=O)=O)s1
- cell viability (DLD1 [1]): 0.981 ± 0.055
- cell viability (HCT116): 0.907 ± 0.11
- cell viability (SW480 [2]): 0.989 ± 0.016
- TCF/Wnt firefly luciferase reporter signal (DLD1 [3]): 0.865 ± 0.044
- TCF/Wnt firefly luciferase reporter signal (SW480 [4]): 1.09 ± 0.092

SMILES: COc1ccc(-c2cc(=O)c3ccccc3o2)cc1
- cell viability (DLD1 [1]): 1 ± 0.066
- cell viability (HCT116): 0.983 ± 0.11
- cell viability (SW480 [2]): 1.03
- TCF/Wnt firefly luciferase reporter signal (DLD1 [3]): 1.28 ± 0.12
- TCF/Wnt firefly luciferase reporter signal (SW480 [4]): 1.13 ± 0.18

SMILES: CC(=O)Oc1cccc(O)c1
- cell viability (DLD1 [1]): 1.01 ± 0.095
- cell viability (HCT116): 1.06 ± 0.042
- cell viability (SW480 [2]): 1.07 ± 0.021
- TCF/Wnt firefly luciferase reporter signal (DLD1 [3]): 0.952 ± 0.097
- TCF/Wnt firefly luciferase reporter signal (SW480 [4]): 1.05 ± 0.028

SMILES: Oc1cc(O)c2c(c1)O[C@H](c1ccc(O)c(O)c1)[C@H](O)C2
- cell viability (DLD1 [1]): 0.953 and 0.936
- cell viability (HCT116): 1.03 and 0.956
- cell viability (SW480 [2]): 1.01 and 1.06
- TCF/Wnt firefly luciferase reporter signal (DLD1 [3]): 0.934 and 1.07
- TCF/Wnt firefly luciferase reporter signal (SW480 [4]): 0.985 and 1.08

SMILES: C=CCSCC=C
- cell viability (DLD1 [1]): 0.9785 ± 0.0078
- cell viability (HCT116): 0.967 ± 0.047
- cell viability (SW480 [2]): 0.98 ± 0.029
- TCF/Wnt firefly luciferase reporter signal (DLD1 [3]): 0.959 ± 0.015
- TCF/Wnt firefly luciferase reporter signal (SW480 [4]): 0.95 ± 0.05

SMILES: CNC(=C[N+](=O)[O-])NCCSCc1ccc(CN(C)C)o1
- cell viability (DLD1 [1]): 0.892 ± 0.018
- cell viability (HCT116): 0.983 ± 0.024
- cell viability (SW480 [2]): 0.974 ± 0.011
- TCF/Wnt firefly luciferase reporter signal (DLD1 [3]): 0.998 ± 0.017
- TCF/Wnt firefly luciferase reporter signal (SW480 [4]): 0.953 ± 0.016

SMILES: C#C[C@]1(O)CC[C@H]2[C@@H]3CCC4=CCCC[C@@H]4[C@H]3CC[C@@]21C
- cell viability (DLD1 [1]): 1 ± 0.094
- cell viability (HCT116): 1.04 ± 0.021
- cell viability (SW480 [2]): 0.97 ± 0.0085
- TCF/Wnt firefly luciferase reporter signal (DLD1 [3]): 1.02 ± 0.033
- TCF/Wnt firefly luciferase reporter signal (SW480 [4]): 0.905 ± 0.042
